# Measurements: PubChem BioAssay (NCATS)
# Results filed as inconclusive are left out. A number with no mark means an inactive call. The source made the active and inactive calls. Calls follow the shape of the dose curve; as a rule, active = well fitted curve in the direction sought with a large enough effect; inconclusive = small, poorly fitted or top-dose-only effect, or another doubt; inactive = no such curve, though single readings can be large; an effect the other way counts as inactive or inconclusive.
# Experiments:
# [1] = Confirmatory screen GU Rhodamine qHTS for Zika virus inhibitors qHTS (AID 1347157); also: nearly all actives have a fitted effect of over 70% in size; also: potency is read from the fitted curve at half-maximal effect;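 as to activity change, negative = inhibition: plate controls were no-inhibitor wells for no effect and no-enzyme wells for full effect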
# Summary of the method: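 Noncovalent NS2B hydrophilic domain/NS3 protease complex (25 nM final) in 10 mM Tris-HCl pH 8.0, 0.01% Tween 20, preincubated 15 min with compounds (up to 114 microM), then 1.5 microM Rhodamine110 substrate. Fluorescence change over 15 min fitted to 4-parameter Hill.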
# [2] = ZIKV-mCherry secondary qHTS for Zika virus inhibitors (AID 1347158); also: top concentration of the series differs between compounds
# Summary of the method: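 Compounds were tested in Vero monkey kidney cells infected with recombinant mCherry-expressing Zika virus at MOI 1 for 48-72 h at 37 °C. Fixed cells were nuclear-stained and imaged, and infection rate was taken as the fraction of mCherry-positive cells.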
# [3] = Confirmatory screen NINDS Rhodamine qHTS for Zika virus inhibitors (AID 1347161); also: potency is read from the fitted curve at half-maximal effect; nearly all actives have a fitted effect of over 60% in size
# Summary of the method: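 Enzyme (25 nM, linked NS2B-NS3) was preincubated 15 min with compound in 10 mM Tris-HCl pH 8.0, 0.01% Tween 20. Rhodamine110 substrate (1.5 microM) was then added and fluorescence read at start and after 15 min.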
# [4] = system: Zika virus NS2B-NS3 protease (linked); test: 384 well plate NINDS AMC confirmatory qHTS for Zika virus inhibitors (AID 1347163); also: nearly all actives have a fitted effect of over 50% in size; also: potency is read from the fitted curve at half-maximal effect;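 as to activity change, negative = inhibition: linked protease at 5 30 or 60 nM final depending on run; fluorescence of AMC released from Ac-VKTGKR-AMC peptide cleaved by the protease; top concentration of the series differs between compounds; 0% = no-inhibitor control and -100% = no-enzyme control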
# Summary of the method: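 Fluorescence at 355/460 nm was read after 25 minutes of cleavage of 30 microM Ac-VKTGKR-AMC at room temperature, in the dark. Before substrate addition, compounds (up to 1 mM final) sat ~15 minutes with 5, 30 or 60 nM linked protease. Signals were normalized to no-enzyme and no-inhibitor wells.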
# [5] = system: Zika virus NS2B-NS3 protease (linked construct); test: 384 well plate NINDS Rhodamine confirmatory qHTS for Zika virus inhibitors (AID 1347164);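 also: fluorescence from protease cleavage of Ac-LKRR-rhodamine 110 substrate; nearly all actives have a fitted effect of over 65% in size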; also: potency is read from the fitted curve at half-maximal effect;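 as to activity change, negative = inhibition: top concentration of the series differs between compounds; plate controls were no-inhibitor control for no effect and no-enzyme control for full effect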
# Summary of the method: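 Enzyme (final 5/30/60 nM) + cpd (DMSO), ~15 min; add Ac-LKRR-Rd 10 microM final; 25 min RT, dark; FI ex 485/em 538; normalized to no-enzyme, no-inhibitor ctrls; aprotinin intraplate ctrl.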
# [6] = Tertiary RLuc qRT-PCR qHTS assay for Zika virus inhibitors (AID 1347169); also: top concentration of the series differs between compounds; % is scaled to controls: 0 for no effect and ±100 for the full control effect; nearly all actives have a fitted effect of over 55% in size
# Summary of the method: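 Vero, 1,000 cells/well, o/n 37 C; cpd pinned in DMSO; ZIKV-RLuc Cambodian, MOI 1-2, 48-72 h 37 C; live-cell RLuc substrate, lum read at 1-1.5 h.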
# [7] = molecular target: Rap guanine nucleotide exchange factor 3 (Homo sapiens) (UniProt O95398); test: Confirmatory qHTS for antagonist of cAMP-regulated guanine nucleotide exchange factor 3 (EPAC1) (AID 1645880);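 also: plate controls were DMSO only for no effect and full effect of the ATA control for full effect; nearly all actives have a fitted effect of over 55% in size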
# Summary of the method: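 Released BODIPY-GDP fluoresces less than Rap1-bound BODIPY-GDP; the signal is followed at 480/540 nm at 5-min intervals over 30 min, after 5 min at room temperature. Reactions contain 100 nM EPAC1, 250 nM RAP1B-BODIPY-GDP and 50 uM GDP; results are normalized to ATA and DMSO.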
# [8] = molecular target: Rap guanine nucleotide exchange factor 4 (Homo sapiens) (UniProt Q8WZA2); test: Confirmatory qHTS for antagonist of cAMP-regulated guanine nucleotide exchange factor 4 (EPAC2) (AID 1645885); also: % is scaled to controls: 0 for no effect and ±100 for the full control effect; nearly all actives have a fitted effect of over 25% in size
# [9] = molecular target: Rap guanine nucleotide exchange factor 3 (Homo sapiens) (UniProt O95398); test: Counterscreen qHTS for antagonist of cAMP-regulated guanine nucleotide exchange factor 3 (EPAC1) (AID 1645888); also: % of control where 0% means no effect
# Summary of the method: (§1)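 Rap1B–BODIPY-GDP (250 nM) with 50 uM GDP; compounds pin-transferred to 9.74 nM–152 uM final (activator) or from 7.32 nM upwards (inhibitor). Fluorescence Ex/Em 480/540 nm read at 5 and 30 min, then after adding cAMP or buffer, at room temperature.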
# [10] = molecular target: Rap guanine nucleotide exchange factor 3 (Homo sapiens) (UniProt O95398); test: Counterscreen qHTS for agonist of cAMP-regulated guanine nucleotide exchange factor 3 (EPAC1) (AID 1645889); also: potency is read from the fitted curve at half-maximal effect; nearly all actives have a fitted effect of over 40% in size
# Summary of the method: as §1
# Sequence of Rap guanine nucleotide exchange factor 3 (Homo sapiens) (O95398 whole entry, looked up): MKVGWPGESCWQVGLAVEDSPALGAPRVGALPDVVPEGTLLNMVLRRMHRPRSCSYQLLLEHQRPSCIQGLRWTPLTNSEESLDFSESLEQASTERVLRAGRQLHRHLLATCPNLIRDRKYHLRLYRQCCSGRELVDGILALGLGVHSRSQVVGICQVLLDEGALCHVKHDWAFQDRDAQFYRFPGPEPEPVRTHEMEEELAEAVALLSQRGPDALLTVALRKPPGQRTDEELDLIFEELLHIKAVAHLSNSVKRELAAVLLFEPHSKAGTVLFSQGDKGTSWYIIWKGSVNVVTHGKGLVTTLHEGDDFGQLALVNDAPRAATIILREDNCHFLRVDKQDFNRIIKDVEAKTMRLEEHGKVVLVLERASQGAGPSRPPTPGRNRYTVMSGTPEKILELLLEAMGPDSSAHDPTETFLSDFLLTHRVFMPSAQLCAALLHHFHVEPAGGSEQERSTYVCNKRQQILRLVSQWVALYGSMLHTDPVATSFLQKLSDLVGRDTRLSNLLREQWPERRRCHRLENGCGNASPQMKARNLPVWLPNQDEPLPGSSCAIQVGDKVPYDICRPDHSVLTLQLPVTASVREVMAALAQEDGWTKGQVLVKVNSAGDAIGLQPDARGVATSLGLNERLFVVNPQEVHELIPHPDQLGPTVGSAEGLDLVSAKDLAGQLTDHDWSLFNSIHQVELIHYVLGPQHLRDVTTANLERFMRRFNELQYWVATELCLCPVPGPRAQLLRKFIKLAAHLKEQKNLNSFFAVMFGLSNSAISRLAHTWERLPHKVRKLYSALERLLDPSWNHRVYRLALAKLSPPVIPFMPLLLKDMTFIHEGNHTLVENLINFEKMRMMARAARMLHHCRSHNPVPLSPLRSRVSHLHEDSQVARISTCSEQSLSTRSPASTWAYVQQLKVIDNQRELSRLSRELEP
# Sequence of Rap guanine nucleotide exchange factor 4 (Homo sapiens) (Q8WZA2 whole entry, looked up): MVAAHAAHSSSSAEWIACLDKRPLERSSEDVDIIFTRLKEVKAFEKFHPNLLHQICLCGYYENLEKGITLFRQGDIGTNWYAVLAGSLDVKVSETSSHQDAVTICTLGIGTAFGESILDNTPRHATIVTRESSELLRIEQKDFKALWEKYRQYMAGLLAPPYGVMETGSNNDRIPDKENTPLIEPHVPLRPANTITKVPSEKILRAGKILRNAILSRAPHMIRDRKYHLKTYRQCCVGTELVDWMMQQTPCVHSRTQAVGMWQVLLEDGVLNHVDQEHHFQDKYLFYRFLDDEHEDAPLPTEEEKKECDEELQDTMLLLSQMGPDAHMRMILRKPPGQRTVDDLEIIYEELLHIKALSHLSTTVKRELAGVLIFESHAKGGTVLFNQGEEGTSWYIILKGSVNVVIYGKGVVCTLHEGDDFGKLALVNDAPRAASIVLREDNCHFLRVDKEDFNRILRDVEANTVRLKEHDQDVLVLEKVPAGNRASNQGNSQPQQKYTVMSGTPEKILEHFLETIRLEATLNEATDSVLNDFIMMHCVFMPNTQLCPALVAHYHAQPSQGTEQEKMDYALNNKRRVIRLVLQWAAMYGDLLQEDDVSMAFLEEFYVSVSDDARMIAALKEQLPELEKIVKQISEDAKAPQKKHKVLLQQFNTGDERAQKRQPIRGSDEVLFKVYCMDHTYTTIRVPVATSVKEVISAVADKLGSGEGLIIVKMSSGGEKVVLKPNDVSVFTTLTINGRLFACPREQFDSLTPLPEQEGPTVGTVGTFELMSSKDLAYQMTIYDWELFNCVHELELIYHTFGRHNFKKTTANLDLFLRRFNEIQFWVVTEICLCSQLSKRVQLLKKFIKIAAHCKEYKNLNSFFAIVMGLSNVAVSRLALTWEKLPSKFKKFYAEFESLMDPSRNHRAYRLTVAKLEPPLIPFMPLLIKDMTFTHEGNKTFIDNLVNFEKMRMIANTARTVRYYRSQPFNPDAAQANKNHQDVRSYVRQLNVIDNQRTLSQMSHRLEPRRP
smiles,measurement,setting,value
CC(C)c1ccc(NC(=O)c2ccc3c(O)c(S(=O)(=O)c4ccccc4)c(=O)[nH]c3c2)cc1,Potency,[1],17.8 µM (active)
same,Potency,[2],inactive
same,Potency,[3],3.98 µM (active)
same,Potency,[4],282 µM (active)
same,Potency,[5],28.2 µM (active)
CCS(=O)(=O)c1cccc(C(=O)Nc2ccc(-c3nc4ccccc4s3)c(O)c2)c1,Potency,[1],25.1 µM (active)
same,Potency,[3],15.8 µM (active)
same,Potency,[4],inactive
same,Potency,[5],14.1 µM (active)
same,Potency,[6],inactive
CC(C)(C)c1ccc(C(=O)Nc2ccc(C(=O)OCc3cc(=O)n4ccsc4n3)cc2)cc1,Potency,[1],inactive
N#C/C(=C\c1ccc(-c2cc(Cl)ccc2Cl)o1)C(=O)Nc1ccccc1C(=O)O,Potency,[1],3.16 µM (active)
same,Potency,[3],6.31 µM (active)
same,Potency,[4],20 µM (active)
same,Potency,[6],inactive
CCOC(=O)c1ccc(N2C(=O)c3n[nH]c(-c4cccs4)c3C2c2ccc(Cl)cc2Cl)cc1 (stereo not drawn),Potency,[1],31.6 µM (active)
same,Potency,[3],25.1 µM (active)
same,Potency,[5],44.7 µM (active)
O=C(O)c1ccccc1-c1c2cc(I)c(=O)c(I)c-2oc2c(I)c(O)c(I)cc12,Potency,[1],14.1 µM (active)
same,Potency,[2],inactive
same,Potency,[3],3.16 µM (active)
same,Potency,[4],56.2 µM (active)
same,Potency,[5],inactive
same,Potency,[6],inactive
same,Potency,[7],inactive
same,"activity change, negative = inhibition",[8],12.6% [at 12.7 µM]
same,"activity change, negative = inhibition",[9],212% [at 30.8 µM]
same,Potency,[10],7.08 µM (active)
